Data from PubChem BioAssay AID463173 (ICCB-Longwood Screening Facility, Harvard Medical School, 2010).
In all, about 52,000 compounds went through this assay and about 4,300 (8.3%) were called active. This is one part of a sample in which actives are shown more often than they occur. No stated cut-off is given here; in the data, active means survival mostly below about 52% (no sharp cut-off); inactive means mostly above about 56%.

system: DeltatarO mutant; test: growth inhibition of S. aureus wild type versus tarO mutant, primary screen, teichoic acid synthesis inhibitors, RN4220, OD600 (AID 463173); conditions: OD600, 18 h, active compounds read low, screened at 18.75 µg/mL (by protocol)

SMILES | survival
C/C=C1\NC(=S)N(Cc2ccccc2)C1=O | 84% (inactive)
Cc1cc(C(=O)Nc2cccc(OC(C)C)c2)c(C)o1 | 105% (inactive)
CC(C)C(=O)Nc1cccc(C(=O)Nc2nnc(C(F)(F)F)s2)c1 | 58% (inactive)
O=C(Nc1cccc(F)c1)c1oc2ccccc2c1NC(=O)C12CC3CC(CC(C3)C1)C2 | 72% (inactive)
CC1CCN(c2nc3nonc3nc2Nc2ccc(F)cc2)CC1 | 78% (inactive)
Cc1cccc(N(C)C(=O)Cc2c(C(=O)O)[nH]c3ccccc23)c1 | 134% (inactive)
COc1ccc(CCNC(=O)Cn2cc(C(=O)c3ccc(Cl)cc3)c(=O)c3ccc(C)nc32)cc1OC | 79% (inactive)
Cc1cc(C)n(-c2nc3ccccc3nc2Nc2cccc(C(F)(F)F)c2)n1 | 75% (inactive)
Cc1ccc(Cl)cc1-n1ncc2c(NC3CCCCC3)ncnc21 | 54% (inactive)
Cc1ccc(C(c2sc3nc(-c4ccco4)nn3c2O)N2CCC3(CC2)OCCO3)cc1 (stereo not drawn) | 78% (inactive)
Cc1ccc(NC(=O)CSc2nc3nc(C)c(Cc4ccccc4)c(C)n3n2)cc1 | 60% (inactive)
Cc1ccc(CCNS(=O)(=O)c2c(C)nc3sc(C)c(C)n3c2=O)cc1 | 82% (inactive)
Cc1ccc2c(=O)c(C(=O)c3cccc(Cl)c3)cn(CC(=O)Nc3ccc4c(c3)OCCO4)c2n1 | 80% (inactive)
CC(C)c1cnc2c(c1SCC(=O)Nc1cccc([N+](=O)[O-])c1)c(=O)n(C)c(=O)n2C | 69% (inactive)
Cc1cccc(-c2noc(-c3cccnc3NCc3ccc(Cl)cc3)n2)c1 | 73% (inactive)
CCOC(=O)c1ccc(N2C(=O)c3n[nH]c(-c4ccco4)c3C2c2ccc(OCC)cc2)cc1 (stereo not drawn) | 91% (inactive)
CCN(CC)S(=O)(=O)c1ccc2c(c1)c(=O)c(C(=O)NCCc1ccccc1)cn2C | 85% (inactive)
CCCCN(CC)CCCNC(=O)c1cn(CC)c2ccc(S(=O)(=O)N3CCOCC3)cc2c1=O | 89% (inactive)
Cc1ccc2c(CC(=O)Nc3ccc(S(=O)(=O)N4CCC(C)CC4)cc3)coc2c1 | 59% (inactive)
COc1ccccc1C(O)(C(=O)NNc1cccc(Br)n1)c1ccccc1OC | 73% (inactive)
CC1=C(c2ccc(Cl)cc2)S(=O)(=O)N=C1N1CCN(c2cccc(C(F)(F)F)c2)CC1 | 71% (inactive)
COC(=O)CN(C#N)c1nc(SC)nc(N(C)C)n1 | 52% (active)
CNc1oc(-c2ccc(COc3ccc(C)cc3)o2)nc1C#N | 77% (inactive)
COc1cc(OC)c(NC(=O)N2CCN3CCCCC3C2)cc1Cl (stereo not drawn) | 75% (inactive)

SMILES | survival
CCOc1ccc(CCNc2nc3c(-c4ccc(C)cc4)nnn3c3ccccc23)cc1OCC | 88% (inactive)
CCOc1ccc(NC(=O)Cn2c(=O)n(-c3ccccc3)c(=O)c3c4c(sc32)CCCC4)cc1 | 90% (active)
CC1CCN(S(=O)(=O)c2csc(C(N)=O)c2)CC1 | 85% (inactive)
CCc1cccc(-n2c(=O)c3cccnc3n2CC(=O)Nc2ccc(OC)c(Cl)c2)c1 | 104% (inactive)
Cc1ccc(CNC(=O)c2c(C)oc3ncnc(N4CCOCC4)c23)cc1 | 17% (active)
COc1ccc(S(=O)(=O)c2c(SC)nn(Cc3ccccc3C)c2NC(C)=O)cc1 | 55% (inactive)
CCOC(=O)c1c(NC(=O)C(C)Oc2ccc(Cl)c(C)c2)sc2c1CCCC2 (stereo not drawn) | 42% (active)
O=C(CN1CCC(NC(=O)Nc2ccccc2-c2ccccc2)CC1)NCc1ccco1 | 78% (inactive)
Cc1ccc(C)c(N2CCN(C(=O)c3c(C)oc4nc(C)nc(N5CCOCC5)c34)CC2)c1 | 115% (inactive)
CCOc1ccccc1N(CC)C(=O)c1cc2c(=O)[nH]c3ccc(C)cc3c2s1 | 74% (inactive)
Cc1nc2ccn(Cc3cccs3)c(=O)c2cc1C(=O)NCc1ccc(Br)cc1 | 70% (inactive)
CCOc1ccc(NC(=O)c2c(NC(=O)c3cccs3)sc3c2CCC(C(C)(C)C)C3)cc1 (stereo not drawn) | 67% (inactive)
COc1cc(OC)cc(C(=O)Nc2ccc3oc(-c4ccccc4C)nc3c2)c1 | 34% (active)
Cc1ccc(NC(=O)Cn2c(=O)n(CCc3ccccc3)c(=O)c3c4c(sc32)CCCC4)cc1C | 97% (inactive)
COc1ccc(NC(=O)CCc2c(C)nc3cc(-c4cccc(F)c4)nn3c2C)cc1Cl | 129% (inactive)
O=C(c1ccc2c(Cl)c3c(nc2c1)CCCC3)N1CCN(c2ccccc2)CC1 | 20% (active)
Cc1ccc(C)c(CN2C(=O)c3ccccc3S(=O)(=O)c3ccc(C(=O)N4CCCCC4)cc32)c1 | 61% (inactive)
CN(Cc1ccccc1)C(=O)c1cc2c(s1)-c1ccc(Cl)cc1SC2 | 86% (inactive)
O=C(Nc1ccccc1)c1cc2c(-c3ccccc3)nn(-c3ccccc3)c2s1 | 44% (active)
O=c1n(Cc2cccc(F)c2)c2ccccc2c2nc(-c3ccccc3)nn12 | 33% (active)
Cc1ccc2oc(=O)n(CCNC(=O)Nc3ccc(Cl)cc3)c2c1 | 72% (inactive)
CCOc1ccc(-n2c(SCC(=O)NCC3CCCO3)nc3c([nH]c4ccccc43)c2=O)cc1 (stereo not drawn) | 74% (inactive)
COCCCNS(=O)(=O)c1cc(-c2onc(C)c2C)ccc1OC | 115% (inactive)
CN(C)c1ccc(C(CNC(=O)c2ccccc2Cl)N2CCCC2)cc1 (stereo not drawn) | 81% (inactive)

SMILES | survival
Nc1nc(SCc2ccccc2)ns1 | 53% (inactive)
Cn1c(C(=O)NCc2ccccc2Cl)cc2sc(Cl)cc21 | 64% (inactive)
COC(=O)C1CCN(C(c2ccccc2)c2sc3nc(-c4ccco4)nn3c2O)CC1 (stereo not drawn) | 57% (inactive)
Cc1nn(-c2ccccc2)c2sc(C(=O)N/N=C/c3ccccc3)cc12 | 110% (inactive)
Cc1ccc(Cl)cc1-n1c(=O)c2sc3ccccc3c2n(CC(=O)NC2CCCC2)c1=O | 13% (active)
COc1ccc(OCC(=O)Nc2nnc(S(=O)(=O)N3CCc4ccccc43)s2)cc1 | 70% (inactive)
CCOc1ccc(N(Cc2ccccc2)C(=O)c2nc(SCC)ncc2Cl)cc1 | 106% (inactive)
COc1ccccc1N1CCN(C(=O)Cn2cnc3onc(-c4ccc(F)cc4)c3c2=O)CC1 | 84% (inactive)
O=C(Nc1cccc(Cl)c1N1CCOCC1)c1ccco1 | 90% (inactive)
Cc1cc(Nc2ccc(C)c(Cl)c2)n2nc(Cc3ccccc3)nc2n1 | 31% (active)
O=C(c1cccc(F)c1)N1CCN(C(=O)c2cccc3ccccc23)CC1 | 92% (inactive)
Cc1ccc(N2C(=O)c3n[nH]c(C)c3C2c2ccc(C(C)C)cc2)cc1 (stereo not drawn) | 39% (active)
CC(C)Oc1ccc(CNC(=O)Nc2ccc3c(c2)N(C)C(=O)c2ccccc2S3)cc1 | 94% (inactive)
CCn1c2ccccc2c2cc(CN3CCN(Cc4ccccc4F)CC3)ccc21 | 7% (active)
CCc1nn(CC(=O)NCCC(C)C)c(=O)c2cc3occc3n12 | 125% (inactive)
COc1cc(OC)cc(-c2nc3n(n2)C(c2ccccc2F)C(C(=O)Nc2cccnc2)=C(C)N3)c1 (stereo not drawn) | 45% (active)
Cc1ccc(CN2CCSc3ccc(C(=O)N4CCN(c5cccc(C)c5C)CC4)cc32)cc1 | 27% (active)
Cc1ccc(CNC(=O)c2nc(SCc3ccccc3C)ncc2Cl)cc1 | 76% (inactive)
CCc1ccc(-n2c(=O)c3cccnc3n2CC(=O)NCc2ccc(F)cc2)cc1 | 94% (inactive)
Cc1ccc2oc(=O)n(CCCOc3ccccc3Cl)c2c1 | -4% (active)
CCOC(=O)c1c(C)[nH]c(C)c1S(=O)(=O)N1CCCC(C(=O)Nc2ccc(C)c(N(C)C)c2)C1 (stereo not drawn) | 88% (inactive)
O=C(CSc1nc(Nc2ccc(F)cc2)c2ccccc2n1)c1ccc(F)cc1 | 124% (inactive)
N#Cc1ccc(C(=O)Nc2ccc(Cl)c(-c3nc4cc(Cl)ccc4o3)c2)c(F)c1 | 28% (active)
C#CCn1c(C2CC(=O)N(c3ccc(OCC)cc3)C2)nc2ccccc21 (stereo not drawn) | 62% (inactive)

SMILES | survival
O=C(O)c1cccc(N=C2NC(=O)C(CO)(CO)S2)c1 | 89% (inactive)
CC(C)c1ccc2oc(-c3cc(NC(=O)c4cccs4)ccc3Cl)nc2c1 | 16% (active)
Cc1cccc(CS(=O)(=O)c2ncc(Cl)c(C(=O)NCc3ccccc3)n2)c1 | -1% (active)
CC(C)COc1ccc(C(=O)Nc2scc(-c3ccc(Br)cc3)c2C(=O)OC(C)C)cc1 | 53% (inactive)
COCCCNc1c2c(nc3ccccc13)CCC2 | 125% (inactive)
CCn1ccc2c(OCC(=O)NCc3ccccc3)cccc2c1=O | 102% (inactive)
CNC(=O)C1CCC(Cn2c(=O)c3sccc3n(Cc3ccc(F)cc3)c2=O)CC1 (stereo not drawn) | 79% (inactive)
CCCSc1oc(-c2ccco2)nc1S(=O)(=O)c1ccc(Cl)cc1 | 51% (inactive)
CC(=O)c1ccc(NC(=O)COc2ccccc2-c2nc(C)no2)cc1 | 95% (inactive)
Cc1ccc(CSc2ncccc2C(=O)O)cc1 | 87% (inactive)
COc1ccccc1NC(=O)c1cc2c(C)nn(-c3ccccc3)c2s1 | 0% (active)
Cc1ccc2c(c1)-c1onc(C(=O)N(C)c3ccc(F)cc3)c1CO2 | 65% (inactive)
Cc1nc2cc(-c3cccc(F)c3)nn2c(C)c1CCC(=O)N1CCN(c2ccc(F)cc2)CC1 | 56% (inactive)
CCc1cccc(NC(=O)CSc2ncc3c(n2)-c2cc(Cl)ccc2N(C)S3(=O)=O)c1 | 57% (inactive)
Cc1ccccc1-c1nc2scc(CCNC(=O)C(=O)Nc3ccc(F)cc3F)n2n1 | -2% (active)
CCN(CC)CCNC(=O)C(=O)NCC(c1cccnc1)N1CCN(c2ccccc2)CC1 (stereo not drawn) | 100% (inactive)
CCCCSc1nc(O)c(CCC(C)C)c(=O)[nH]1 | 60% (inactive)
CC(=O)N1c2ccc(S(=O)(=O)N3CCN(c4cc(Cl)ccc4C)CC3)cc2CC1C (stereo not drawn) | 87% (inactive)
COc1ccc(C(=O)NCCSc2c[nH]c3ccccc23)cc1OC | 76% (inactive)
COc1ccccc1N1CCN(S(=O)(=O)c2ccc(-c3coc(C)n3)cc2)CC1 | 71% (inactive)
S=C(NCc1ccc2c(c1)OCO2)Nc1ccccc1 | 97% (inactive)
